Where “and” joins values, the source holds several entries; their conditions need not be identical. Equal values may be shown once. Values without a mark were called inactive.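 The calls were made as follows: active = log2 fold change beyond 2 SD from the library mean after excluding viability outliers; inactive = within 2 SD.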
molecular target: PARP1 L713F-nLuc biosensor (HCT116) (UniProt P09874); test: PARP1 L713F-nLuc/akaLuc ratio relative to DMSO control (biosensor stabilization) (fold change); higher = more PARP1 biosensor stabilization (target engagement / stabilizer), active = hit call of the paper; settings: stock concentration (mM; final µM = stock mM x 1): 10; 24 h
Sequence (P09874 whole entry L713F, looked up): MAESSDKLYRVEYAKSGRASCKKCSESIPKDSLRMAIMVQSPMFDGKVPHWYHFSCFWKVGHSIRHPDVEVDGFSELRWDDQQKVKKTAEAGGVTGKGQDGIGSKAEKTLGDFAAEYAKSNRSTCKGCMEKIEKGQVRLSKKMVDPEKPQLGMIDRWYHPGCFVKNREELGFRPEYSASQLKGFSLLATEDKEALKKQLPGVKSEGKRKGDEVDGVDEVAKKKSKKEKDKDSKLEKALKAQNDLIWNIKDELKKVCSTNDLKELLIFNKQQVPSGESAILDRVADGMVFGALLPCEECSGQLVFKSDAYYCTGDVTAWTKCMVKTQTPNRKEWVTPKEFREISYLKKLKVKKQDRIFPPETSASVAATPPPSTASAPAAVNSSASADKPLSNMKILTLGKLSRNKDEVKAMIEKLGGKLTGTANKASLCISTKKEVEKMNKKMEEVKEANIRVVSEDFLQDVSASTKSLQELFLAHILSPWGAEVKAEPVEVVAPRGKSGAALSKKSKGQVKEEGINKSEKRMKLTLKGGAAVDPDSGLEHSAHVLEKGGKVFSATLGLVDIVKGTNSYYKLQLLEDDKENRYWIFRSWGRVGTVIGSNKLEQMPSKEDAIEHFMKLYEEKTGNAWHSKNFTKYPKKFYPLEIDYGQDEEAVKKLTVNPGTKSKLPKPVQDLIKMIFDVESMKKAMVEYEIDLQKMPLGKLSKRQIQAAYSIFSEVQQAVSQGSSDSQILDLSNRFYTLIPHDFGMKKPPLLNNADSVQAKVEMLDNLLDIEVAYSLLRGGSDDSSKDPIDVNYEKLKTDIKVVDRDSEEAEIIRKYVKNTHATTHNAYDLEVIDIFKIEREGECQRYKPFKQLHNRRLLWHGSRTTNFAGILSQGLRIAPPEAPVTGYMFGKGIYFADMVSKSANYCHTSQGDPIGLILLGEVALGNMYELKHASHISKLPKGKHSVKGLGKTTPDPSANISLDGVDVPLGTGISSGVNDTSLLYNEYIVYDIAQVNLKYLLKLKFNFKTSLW

| SMILES | PARP1 L713F-nLuc/akaLuc ratio |
| --- | --- |
| C[C@@H](Oc1cc(-n2cnc3ccc(CN4CCN(C)CC4)cc32)sc1C(N)=O)c1ccccc1C(F)(F)F | 0.601 |
| CC(C)N(CCCNC(=O)Nc1ccc(C(C)(C)C)cc1)C[C@H]1O[C@@H](n2cc(Br)c3c(N)ncnc32)[C@H](O)[C@@H]1O | 0.82 and 0.934 |
| CC1(C)CCC(CN2CCN(c3ccc(C(=O)NS(=O)(=O)c4ccc(NCC5CCOCC5)c([N+](=O)[O-])c4)c(Oc4cnc5[nH]ccc5c4)c3)CC2)=C(c2ccc(Cl)cc2)C1 [Venetoclax (ABT-199, GDC-0199)] | 0.901 |
| O=C(O)CNC(=O)c1ncc(-c2cccc(Cl)c2)cc1O [Vadadustat] | 1.03 |
| O=c1[nH]ccc2c(O)cccc12 [1,5-Isoquinolinediol] | 2.7 (active) |
| COc1ccc(C2CC(c3ccccc3)=NN2c2ccc(S(N)(=O)=O)cc2)cc1 (stereo not drawn) | 1.29 |
| CC(C)(C)C[C@@H]1N[C@@H](C(=O)N[C@H]2CC[C@H](O)CC2)[C@H](c2cccc(Cl)c2F)[C@]12C(=O)Nc1cc(Cl)ccc12 | 0.287 (active) |
| C[C@@H]1O[C@@H](O[C@H]2[C@H](OC(=O)[C@]34CCC(C)(C)C[C@H]3C3=CC[C@@H]5[C@@]6(C)C[C@H](O)[C@H](O[C@@H]7O[C@H](CO)[C@@H](O)[C@H](O)[C@H]7O)C(CO)(CO)[C@@H]6CC[C@@]5(C)[C@]3(C)C[C@H]4O)OC[C@H](O)[C@@H]2O)[C@H](O)[C@H](O)[C@H]1O[C@@H]1OC[C@@H](O)[C@H](O[C@@H]2OC[C@](O)(CO)[C@H]2O)[C@H]1O [Platycodin D] | 0.771 |
| CC(C)Nc1cc(-c2c[nH]c(C(=O)N[C@H](CO)c3cccc(Cl)c3)c2)c(Cl)cn1 | 0.364 |
| CCN(CCN(C)C)C(=O)CNCc1cc(C(N)=O)ccn1 [KDOAM-25 (citrate)] | 1.15 |
| Cc1cc(Nc2cc3ncccc3c(N[C@@H]3C[C@H]4CC[C@@H](C3)N4CCC#N)n2)n[nH]1 [Izencitinib] | 0.804 |
| O=C(NOCCO)c1ccc2cncn2c1Nc1ccc(I)cc1F | 0.421 |
| C[C@]12CC[C@@H]3c4ccc(O)cc4C[C@@H](CCCCCCCCC[S+]([O-])CCCC(F)(F)C(F)(F)F)[C@H]3[C@@H]1CC[C@@H]2O (stereo partly drawn) [Fulvestrant] | 0.949 |
